Here are results for 13 molecules from ChEMBL document CHEMBL3988442, “University of Dundee, Small-Polar-MMV Screening Library” (2021).

Common to all, as to parameters: scale not given: direction of the effect not stated beside the values
The target in assay [1] is Protein translocase subunit SecA (Escherichia coli (strain K12)) (UniProt P10408). Briefly: Assay to Identify E. coli SecA ATPase Inhibitors. The format is functional. The note with it: 30 µM.
The target in assay [2] is T1, Ubiquitin-activating enzyme e1, putative (Leishmania donovani (strain BPK282A1)) (UniProt E9BSI1).
T1 sequence (whole entry): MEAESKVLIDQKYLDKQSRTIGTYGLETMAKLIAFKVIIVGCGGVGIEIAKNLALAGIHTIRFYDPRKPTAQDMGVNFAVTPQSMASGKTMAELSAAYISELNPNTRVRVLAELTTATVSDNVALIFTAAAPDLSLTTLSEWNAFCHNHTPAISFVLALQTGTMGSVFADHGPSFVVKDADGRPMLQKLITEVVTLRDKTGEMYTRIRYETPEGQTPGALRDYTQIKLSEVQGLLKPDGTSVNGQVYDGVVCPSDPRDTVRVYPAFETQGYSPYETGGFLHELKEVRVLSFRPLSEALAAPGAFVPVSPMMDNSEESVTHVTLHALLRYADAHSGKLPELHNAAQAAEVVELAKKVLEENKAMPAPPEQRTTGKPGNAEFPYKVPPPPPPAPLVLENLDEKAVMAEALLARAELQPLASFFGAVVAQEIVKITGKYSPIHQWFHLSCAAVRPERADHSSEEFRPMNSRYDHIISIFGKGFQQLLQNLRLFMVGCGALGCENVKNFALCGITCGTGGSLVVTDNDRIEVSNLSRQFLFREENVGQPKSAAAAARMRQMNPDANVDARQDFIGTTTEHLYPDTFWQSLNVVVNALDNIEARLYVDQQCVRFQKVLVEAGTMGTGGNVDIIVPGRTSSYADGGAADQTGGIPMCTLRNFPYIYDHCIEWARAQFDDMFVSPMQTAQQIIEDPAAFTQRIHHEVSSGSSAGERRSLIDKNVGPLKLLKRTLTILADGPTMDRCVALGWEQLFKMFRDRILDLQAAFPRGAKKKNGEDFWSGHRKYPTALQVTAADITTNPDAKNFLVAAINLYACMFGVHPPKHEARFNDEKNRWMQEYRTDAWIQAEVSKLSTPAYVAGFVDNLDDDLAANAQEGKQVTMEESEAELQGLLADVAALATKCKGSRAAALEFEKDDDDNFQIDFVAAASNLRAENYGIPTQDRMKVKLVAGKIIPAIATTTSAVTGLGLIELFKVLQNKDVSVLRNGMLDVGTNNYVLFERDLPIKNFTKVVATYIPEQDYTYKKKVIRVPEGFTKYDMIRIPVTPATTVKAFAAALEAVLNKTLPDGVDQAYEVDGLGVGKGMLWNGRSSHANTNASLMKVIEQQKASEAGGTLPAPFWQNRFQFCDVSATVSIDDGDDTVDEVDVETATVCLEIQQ
Briefly: Leishmania donovani Ubiquitin Activating Enzyme (LdE1). The format is functional. The note with it: 30 µM.

The target in assay [3] is Sialic acid-binding Ig-like lectin 9 (Homo sapiens) (UniProt Q9Y336). Briefly: Hs-Siglec9 ALPHAscreen SOP 20170721. The note with it: 10 µM.
Sialic acid-binding Ig-like lectin 9 (Homo sapiens), sequence (Q9Y336 whole entry): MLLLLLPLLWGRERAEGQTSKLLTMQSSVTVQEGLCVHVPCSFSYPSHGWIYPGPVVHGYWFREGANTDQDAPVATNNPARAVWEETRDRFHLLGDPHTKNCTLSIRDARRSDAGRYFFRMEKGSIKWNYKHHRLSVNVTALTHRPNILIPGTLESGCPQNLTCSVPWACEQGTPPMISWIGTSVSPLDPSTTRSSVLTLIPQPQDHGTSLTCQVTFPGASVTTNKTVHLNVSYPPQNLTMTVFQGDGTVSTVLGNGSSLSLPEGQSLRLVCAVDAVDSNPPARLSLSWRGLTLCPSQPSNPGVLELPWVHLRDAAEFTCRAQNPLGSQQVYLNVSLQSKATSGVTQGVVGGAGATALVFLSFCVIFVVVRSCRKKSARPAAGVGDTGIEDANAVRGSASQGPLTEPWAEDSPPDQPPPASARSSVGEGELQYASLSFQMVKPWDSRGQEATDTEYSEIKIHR
A further assay concerns Trypanosoma cruzi. Description: Trypanosoma cruzi phosphomannomutase and mannose-1-phosphate guanylyltransferase assay. The assay is classed as functional. The note with it: 10 µM.
For assay [4], the target named is T2, Arginase-2, mitochondrial (Homo sapiens) (UniProt P78540).
T2 sequence (whole entry): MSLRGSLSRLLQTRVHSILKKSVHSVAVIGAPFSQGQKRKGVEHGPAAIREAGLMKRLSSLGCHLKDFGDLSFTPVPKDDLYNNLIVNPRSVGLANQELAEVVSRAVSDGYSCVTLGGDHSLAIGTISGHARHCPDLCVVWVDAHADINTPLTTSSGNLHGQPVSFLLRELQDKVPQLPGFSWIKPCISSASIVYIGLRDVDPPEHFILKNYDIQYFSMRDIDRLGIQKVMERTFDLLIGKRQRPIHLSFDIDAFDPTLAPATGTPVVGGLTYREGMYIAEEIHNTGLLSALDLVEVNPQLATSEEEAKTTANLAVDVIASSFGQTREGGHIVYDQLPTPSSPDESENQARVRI
Description: in vitro enzyme assay to detect the production of urea directly proportional to the activity of Arginase II. Note: in the data most compounds retested in dose-response had high values. The note with it: 33.3 µM. The format is functional.

Assay [5] concerns the target T3, Proteasome subunit beta (Trypanosoma cruzi) (UniProt O96673).
T3 sequence (whole entry): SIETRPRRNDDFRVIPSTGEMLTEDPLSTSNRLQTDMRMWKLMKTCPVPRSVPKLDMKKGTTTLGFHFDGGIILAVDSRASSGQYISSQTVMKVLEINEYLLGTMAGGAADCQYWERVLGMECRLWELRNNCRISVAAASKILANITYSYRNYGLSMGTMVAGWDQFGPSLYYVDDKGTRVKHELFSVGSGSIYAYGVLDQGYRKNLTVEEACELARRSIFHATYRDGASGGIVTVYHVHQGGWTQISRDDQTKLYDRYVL
Briefly: Trypanosoma cruzi proteasome chymotrypsin-like activity (TcProtChymo) assay. Note: in the data most compounds retested in dose-response had high values. The assay is classed as functional. The note with it: 9.37 µM.

Another assay is filed under the species Homo sapiens. Description: To identify inhibition of the IFN signalling (Jak-Stat) pathway via expression of an eGFP reporter gene under the control of an IFN-stimulated response element (ISRE) containing MxA promoter. The assay is classed as functional. The note with it: 30 µM.
Assay [6] concerns the target T4, Tyrosyl-tRNA synthetase, putative (Trypanosoma cruzi (strain CL Brener)) (UniProt Q4DSP6).
T4 sequence (whole entry): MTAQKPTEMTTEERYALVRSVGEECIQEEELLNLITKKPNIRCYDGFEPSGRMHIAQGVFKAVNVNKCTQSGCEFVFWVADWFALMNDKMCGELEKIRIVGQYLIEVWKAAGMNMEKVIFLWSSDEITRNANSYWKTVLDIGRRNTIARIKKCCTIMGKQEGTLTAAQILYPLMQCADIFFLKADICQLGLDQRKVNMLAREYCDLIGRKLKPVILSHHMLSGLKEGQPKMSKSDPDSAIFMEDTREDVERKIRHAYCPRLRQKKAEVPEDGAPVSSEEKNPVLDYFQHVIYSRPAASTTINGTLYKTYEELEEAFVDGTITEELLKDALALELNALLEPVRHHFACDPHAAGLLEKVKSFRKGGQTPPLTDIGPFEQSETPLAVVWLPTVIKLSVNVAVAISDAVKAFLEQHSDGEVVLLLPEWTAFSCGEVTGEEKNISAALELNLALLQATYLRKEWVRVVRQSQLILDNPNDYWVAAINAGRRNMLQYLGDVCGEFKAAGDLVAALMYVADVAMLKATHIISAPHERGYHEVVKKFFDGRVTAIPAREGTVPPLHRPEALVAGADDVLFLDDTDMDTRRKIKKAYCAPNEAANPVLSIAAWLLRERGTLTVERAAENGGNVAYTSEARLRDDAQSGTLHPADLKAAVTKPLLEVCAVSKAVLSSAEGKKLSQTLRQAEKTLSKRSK
Description: Trypanosoma cruzi tyrosyl tRNA synthetase (TcYRS) _High Tyrosine SOP. Note: in the data most compounds retested in dose-response had high values. The assay is classed as functional. The note with it: 30 µM.

For assay [7], the target named is T4, Tyrosyl-tRNA synthetase, putative (Trypanosoma cruzi (strain CL Brener)). Briefly: Trypanosoma cruzi tyrosyl tRNA synthetase (TcYRS) SOP. The assay is classed as functional. The note with it: 30 µM.
Assay [8] deals with Chromo domain-containing protein 1 (Saccharomyces cerevisiae (strain ATCC 204508 / S288c) (Baker's yeast)) (UniProt P32657). Description: ScCHD-1 Enzyme Inhibition Assay. Note: in the data most compounds retested in dose-response had high values. The format is functional. The note with it: 30 µM.
Chromo domain-containing protein 1 (Saccharomyces cerevisiae (strain ATCC 204508 / S288c) (Baker's yeast)), sequence (P32657 whole entry, the tested form may be a part): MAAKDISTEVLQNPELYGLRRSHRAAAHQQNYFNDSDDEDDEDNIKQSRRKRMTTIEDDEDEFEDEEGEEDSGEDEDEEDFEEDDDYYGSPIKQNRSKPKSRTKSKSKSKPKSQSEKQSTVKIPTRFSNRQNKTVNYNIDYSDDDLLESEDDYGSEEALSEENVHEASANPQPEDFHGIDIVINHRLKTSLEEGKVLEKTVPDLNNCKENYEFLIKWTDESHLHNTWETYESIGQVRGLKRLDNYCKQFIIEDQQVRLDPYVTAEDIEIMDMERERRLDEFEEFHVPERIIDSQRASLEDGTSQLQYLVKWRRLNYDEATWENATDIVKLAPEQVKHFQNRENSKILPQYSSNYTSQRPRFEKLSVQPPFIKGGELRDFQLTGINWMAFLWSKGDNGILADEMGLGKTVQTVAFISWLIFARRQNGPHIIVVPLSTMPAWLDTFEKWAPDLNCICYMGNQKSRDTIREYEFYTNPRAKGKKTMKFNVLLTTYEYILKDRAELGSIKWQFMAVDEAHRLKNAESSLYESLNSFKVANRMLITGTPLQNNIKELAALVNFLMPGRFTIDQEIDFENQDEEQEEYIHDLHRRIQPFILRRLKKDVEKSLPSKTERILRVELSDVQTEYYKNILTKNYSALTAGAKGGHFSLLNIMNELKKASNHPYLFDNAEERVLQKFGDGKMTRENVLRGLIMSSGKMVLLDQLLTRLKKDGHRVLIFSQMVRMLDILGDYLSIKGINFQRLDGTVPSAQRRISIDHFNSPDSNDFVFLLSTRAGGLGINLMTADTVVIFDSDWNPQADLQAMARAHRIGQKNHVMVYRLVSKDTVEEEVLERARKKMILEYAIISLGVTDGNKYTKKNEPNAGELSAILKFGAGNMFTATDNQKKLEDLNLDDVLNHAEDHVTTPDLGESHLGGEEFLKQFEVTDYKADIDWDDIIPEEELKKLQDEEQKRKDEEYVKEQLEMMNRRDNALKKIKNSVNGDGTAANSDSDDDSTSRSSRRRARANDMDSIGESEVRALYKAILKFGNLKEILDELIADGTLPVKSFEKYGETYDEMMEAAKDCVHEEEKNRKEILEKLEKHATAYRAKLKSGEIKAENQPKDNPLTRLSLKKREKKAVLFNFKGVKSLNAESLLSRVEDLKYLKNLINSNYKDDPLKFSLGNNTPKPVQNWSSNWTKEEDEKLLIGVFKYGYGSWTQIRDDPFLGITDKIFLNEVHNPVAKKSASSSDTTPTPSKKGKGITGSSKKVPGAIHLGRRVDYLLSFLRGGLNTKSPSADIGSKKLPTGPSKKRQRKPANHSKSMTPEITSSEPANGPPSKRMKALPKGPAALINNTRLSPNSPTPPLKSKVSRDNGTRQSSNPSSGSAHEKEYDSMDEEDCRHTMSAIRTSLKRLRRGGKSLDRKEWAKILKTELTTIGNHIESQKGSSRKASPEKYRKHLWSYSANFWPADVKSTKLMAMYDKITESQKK

The structures appear in SMILES notation. For some of these results: Results with a measured potency or affinity are listed apart.

Protein translocase subunit SecA (Escherichia coli (strain K12)), sequence (P10408 whole entry): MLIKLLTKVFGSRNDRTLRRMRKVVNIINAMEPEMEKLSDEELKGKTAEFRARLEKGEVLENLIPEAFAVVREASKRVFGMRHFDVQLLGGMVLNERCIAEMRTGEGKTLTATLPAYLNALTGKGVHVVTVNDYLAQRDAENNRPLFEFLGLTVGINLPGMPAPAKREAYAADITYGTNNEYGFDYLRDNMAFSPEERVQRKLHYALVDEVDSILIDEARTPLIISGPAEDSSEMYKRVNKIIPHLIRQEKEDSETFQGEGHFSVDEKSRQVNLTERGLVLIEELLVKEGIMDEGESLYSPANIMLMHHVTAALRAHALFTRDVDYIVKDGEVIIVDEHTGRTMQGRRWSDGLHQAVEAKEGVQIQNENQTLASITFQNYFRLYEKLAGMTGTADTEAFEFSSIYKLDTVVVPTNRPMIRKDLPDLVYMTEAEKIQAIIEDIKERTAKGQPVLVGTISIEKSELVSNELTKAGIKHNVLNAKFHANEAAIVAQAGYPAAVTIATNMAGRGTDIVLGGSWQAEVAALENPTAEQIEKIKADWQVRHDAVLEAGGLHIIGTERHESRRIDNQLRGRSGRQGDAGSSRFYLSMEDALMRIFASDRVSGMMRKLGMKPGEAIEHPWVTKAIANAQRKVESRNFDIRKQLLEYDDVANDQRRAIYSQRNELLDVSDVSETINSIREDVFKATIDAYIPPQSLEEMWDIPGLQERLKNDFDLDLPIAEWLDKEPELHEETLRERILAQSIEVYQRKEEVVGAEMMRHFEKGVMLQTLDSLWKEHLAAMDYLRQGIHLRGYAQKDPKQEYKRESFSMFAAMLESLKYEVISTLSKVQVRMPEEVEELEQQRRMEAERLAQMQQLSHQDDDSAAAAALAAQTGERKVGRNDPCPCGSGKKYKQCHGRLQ

As to `CCC1=N[C@@]2(CC[C@@H]3CN(C(=O)NCc4ccccc4)C[C@@H]32)C(=O)N1C`, the Percent Effect in [1] is -5.59%; in assay [2], -6.49%; in [3], -0.715%; with Trypanosoma cruzi, -3.02%; in assay [4], -2.02%; in [5], 5.21%. Further, the Percent Effect in the assay listed under Homo sapiens was 6.81%; in assay [6] it was 1.58%; in [7] it was -10.3%; in assay [8] it was 0.585%.
Take `O=C1C(NCc2nnc3n2CCCC3)CCN1c1ccccc1` (stereo not given): the Percent Effect in assay [1] is -2.98%; in assay [2], 10.3%; in assay [3], -1.63%; with Trypanosoma cruzi it was 8.17%; in assay [4], 7.79%; in [5] it was -2.99%. In addition, the Percent Effect in the assay filed under Homo sapiens is 18.5%; in assay [6], 3.35%; in assay [7], 13.2%; in assay [8], -2.81%.
Take `COc1c(C2CCCN2C(=O)c2c[nH]c3ncccc23)c(C)nn1C` (stereo not given): the Percent Effect in assay [1] is -5.03%; in [2] it was 7.79%; in assay [3], 8.63%; in the assay on Trypanosoma cruzi, -5.41%; in [4] it was 2.25%; in assay [5] it was 7.02%. Moreover, the Percent Effect in the assay listed under Homo sapiens is 1.49%; in [6], 5.88%; in [7], 7.06%; in [8], -7.9%.
In the case of `NC(=O)c1cc(C2CCCN(CCOCC(F)(F)F)C2)n[nH]1` (stereo not given), the Percent Effect in assay [1] is -3.84%; in assay [2] it was 2.56%; in assay [3], -22.8%; in the assay on Trypanosoma cruzi, 9.3%; in assay [4], -5.33%; in assay [5] it was 8.45%. Also, the Percent Effect in the assay filed under Homo sapiens was -4.53%; in [6] it was 2.39%; in assay [7], 10.8%; in assay [8], 26.2%.
As to `Cc1nc(CN2CCC3(CC2)NC(=O)CC3c2ccccc2)cs1` (stereo not given), the Percent Effect in assay [1] is -3.5%; in assay [2], -1.3%; in assay [3] it was -0.193%; in the assay on Trypanosoma cruzi it was 0.375%; in [4] it was -0.913%; in assay [5], 9.19%. Besides, the Percent Effect in the assay filed under Homo sapiens is 4.58%; in [6] it was 8.7%; in [7], 12.5%; in assay [8], -9.48%.
Regarding `O=C(CSc1ccccn1)N1C[C@H]2CC[C@@H]1CN(Cc1cscn1)C2`, the Percent Effect in assay [1] is -11.4%; in assay [2], 0%; in assay [3] it was 4.87%; in the assay with Trypanosoma cruzi, -3.78%; in [4], -0.35%; in assay [5], 13.9%. Besides, the Percent Effect is 11.3% in the assay filed under Homo sapiens, -3.72% in assay [6], -4.88% in assay [7] and -3.86% in assay [8].
Consider `Cn1cccc1-c1cc(C(=O)N2CC(c3cccnc3)C2)[nH]n1`, for which the Percent Effect is -12.9% in [1]; 2.7% in assay [2]; 4.47% in assay [3]; -2.81% in the assay on Trypanosoma cruzi; 1.05% in [4]; 5.65% in [5]. Further, the Percent Effect in the assay filed under Homo sapiens is 32.9%; in assay [6], -1.6%; in assay [7] it was 0%; in [8], 0.144%.
As for `CC(NC(=O)c1cc(Br)c2c(c1)OCCO2)C(N)=O` (stereo not given), the Percent Effect in assay [1] was -7.52%; in [2], 18.7%; in assay [3], 6.37%; with Trypanosoma cruzi, 5.82%; in assay [4], -3.55%; in [5], 17.9%. The Percent Effect in the assay filed under Homo sapiens is 0.842%; in assay [6], 2.63%; in assay [7] it was 10.3%; in assay [8], 77.7%.
Turning to `CN1CCN(C(=O)c2cccc(OCc3cscn3)c2)CC1`, the Percent Effect in [1] is -6.48%; in assay [2] it was 2.56%; in assay [3], -10.9%; with Trypanosoma cruzi, -3.1%; in [4] it was -0.41%; in [5] it was -1.62%. The Percent Effect came out at 19.3% in the assay listed under Homo sapiens, 0.478% in assay [6], 6.02% in assay [7] and 5.6% in assay [8].
Regarding `Cc1ccc(OC2(C(=O)O)CCN(C(=O)c3ccc(F)cc3)CC2)cn1`, the Percent Effect in assay [1] was -6.12%; in assay [2], -2.7%; in assay [3] it was 27.8%; with Trypanosoma cruzi, 9.41%; in assay [4], -1.05%; in assay [5], 1.88%. Also, the Percent Effect in the assay listed under Homo sapiens is -18.1%; in assay [6], 2.66%; in assay [7], 7.32%; in assay [8] it was -1.29%.
In the case of `CCOc1ccc(Cl)c(C(=O)N(C)C)n1`, the Percent Effect was -2.43% in [1]; 15.4% in assay [2]; -11.2% in [3]; -3.66% in the assay with Trypanosoma cruzi; 2.05% in assay [4]; 14.2% in assay [5]. Besides, the Percent Effect in the assay filed under Homo sapiens was 30.8%; in [6], 4.31%; in assay [7], 13.2%; in assay [8] it was -2.78%.
Take `COC(=O)Cn1c(=O)nc2n1C(=O)N(c1ccccc1)C2`: the Percent Effect in [1] is -4.54%; in [2], 5.41%; in assay [3] it was -1.57%; with Trypanosoma cruzi it was -7.27%; in [4] it was 5.94%; in [5] it was 9.76%. The Percent Effect was 17% in the assay listed under Homo sapiens, 3.72% in [6], 9.76% in [7] and -2.64% in [8].
Turning to `O=C1CC(c2ccncc2)C2(CCN(CCO)CC2)N1` (stereo not given), the Percent Effect in assay [1] is -2.64%; in assay [2], 3.9%; in assay [3], -0.555%; in the assay with Trypanosoma cruzi, 5.55%; in assay [4] it was -3.64%; in [5], 8.91%. Also, the Percent Effect in the assay filed under Homo sapiens is -9.49%; in assay [6], -0.526%; in assay [7], 2.56%; in [8], 17.5%.
